We go through 51 compounds from PubChem BioAssay AID932 (The Scripps Research Institute Molecular Screening Center, 2007).

The campaign covered roughly 200,000 compounds. About 5,100 (2.5%) were called active. The list comes from a sample in which actives are over-represented; it also holds similar structures and randomly drawn compounds. A number with no mark means an inactive call.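 The calls were made as follows: active = activation above the screen-wide mean activation plus 3 SD (cut at about 130% in these data); inactive = the rest.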

The nature of this test: STAT1 signaling activators, primary screen, cell-based, HTS, luciferase reporter (AID 932).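 Also: raw ratio to IFN-gamma control signal so 100% means no change and 0% no light.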 The conditions noted are these: NIH 3T3 STAT1-luciferase reporter, IFN-gamma, luminescence; at 5.5 µM; active compounds read high; 100% = IFN-gamma alone, no compound. A general note: Reporter assays use an easily measured gene product as a stand-in for the process of interest.
Take `CCOC(=O)/C=c1\s/c(=C\c2ccc(C#N)cc2)c(=O)n1CC(=O)Nc1cccc(C)c1C`: the activation (% of control) was 102%.

Regarding `Cc1occc1C(=O)Nc1nnc(C2CCCCC2)s1`, the activation (% of control) was 107%.

Take `O=C(Nc1ccn(Cc2ccccc2F)n1)c1ccc(COc2ccc(Cl)cc2Cl)o1`: the activation (% of control) was 105%.

For the compound `CCn1c(CNS(=O)(=O)c2ccc(Cl)cc2)n[nH]c1=S`, the activation (% of control) is 94.3%.

Consider `ClC1(Cl)CC1CSc1ncn[nH]1` (stereo unspecified), for which the activation (% of control) is 102%.

With `Cc1cc(C(=O)Nc2ccccc2N2CCOCC2)c2ccccc2n1`, the activation (% of control) was 102%.

`COc1ccc(N/N=C2/CCCCC2=O)cc1`: the activation (% of control) is 105%.

For `Cn1nnc2cc(C(=O)NCCC3=CCCCC3)ccc21`, the activation (% of control) was 153% (active).

On to `O=C(O)c1ccc(NC(=O)c2cn(-c3ccccc3)nc2-c2ccc(Cl)cc2)cc1`, for which the activation (% of control) was 122%.

As to `CNC(=S)N/N=C/c1ccc(OCc2ccccc2)c(Br)c1`, the activation (% of control) is 119%.

With `CCOc1cc(/C=N/O)ccc1OCc1ccccc1F`, the activation (% of control) was 104%.

Regarding `CNC(=O)CSc1nnnn1-c1ccc(C)cc1C`, the activation (% of control) was 97.7%.

Consider `COc1ccc(NC(=S)Nc2ccccc2Cl)cn1`, for which the activation (% of control) was 88.6%.

In the case of `COc1cc(/C=N\Nc2ccc([N+](=O)[O-])cn2)ccc1OCC(=O)O`, the activation (% of control) was 98%.

Take `Cc1cccc(NC(=S)N(CCN(C)C)C(C)c2ccco2)c1` (stereo unspecified): the activation (% of control) was 97.6%.

In the case of `N#Cc1ccc(OCc2nnc(-c3ccc([N+](=O)[O-])cc3)o2)cc1`, the activation (% of control) was 99.1%.

For the compound `CCOC(=O)c1ccc(NC(=S)N2CCCC2)cc1`, the activation (% of control) was 100%.

As to `COc1ccccc1-c1cc(C(=O)NCCCn2ccnc2)no1`, the activation (% of control) is 112%.

For `O=C(c1cc(-c2cccs2)on1)N1CCCCC1`, the activation (% of control) is 162% (active).

In the case of `C=C(C)CSc1nc(N)c2c3c(sc2n1)CCC3`, the activation (% of control) was 135% (active).

Take `CN1C(=O)/C(=C/C=C2\SCCN2C)OC1=S`: the activation (% of control) was 158% (active).

On to `COc1cc(SC)ccc1C(=O)Nc1cc(C)ccn1`, for which the activation (% of control) was 102%.

As for `COc1cccc(-n2nc(C(=O)N3CCN(Cc4ccccc4)CC3)c3ccccc3c2=O)c1`, the activation (% of control) is 99.9%.

For the compound `COc1ccc(-c2cc(C(=O)NCCCn3ccnc3)no2)cc1`, the activation (% of control) was 110%.

Turning to `O=C(c1cccc(C(=O)N2CCc3ccccc32)n1)N1CCc2ccccc21`, the activation (% of control) is 95.1%.

For `c1ccc2[nH]c(NCCN3CCOCC3)nc2c1`, the activation (% of control) is 99.9%.

For the compound `CC(OC(=O)c1ccc2ccccc2n1)C(=O)c1ccccc1` (stereo unspecified), the activation (% of control) is 138% (active).

Turning to `COc1cccc(OC)c1C(=O)Nc1ccc(N2CCCCC2)cc1`, the activation (% of control) was 103%.

Turning to `COc1cc2c3c(c1)/C(=C1/SC(=S)NC1=O)C(=O)N3C(C)(C)C=C2C`, the activation (% of control) is 98.1%.

On to `O=C(Nc1ccc2c(c1)C(=O)OC2)Nc1cccc2ccccc12`, for which the activation (% of control) was 93.7%.

For the compound `CN1CCN(c2ccc(NC(=O)c3ccc4c(c3)OCCO4)cc2Cl)CC1`, the activation (% of control) is 144% (active).

On to `O=[N+]([O-])c1cccc(Nc2c3ccccc3nc3ccccc23)c1`, for which the activation (% of control) is 98%.

Consider `O=c1oc2ccccc2cc1-c1csc(Nc2ccc(O)cc2)n1`, for which the activation (% of control) was 117%.

Consider `O=S(=O)(ON(c1ccccc1)S(=O)(=O)c1ccccc1)c1ccccc1`, for which the activation (% of control) was 105%.

On to `CC(NC(=O)Nc1ccccc1)C(c1cccs1)N1CCN(c2ccccc2)CC1` (stereo unspecified), for which the activation (% of control) is 87%.

On to `Cc1ccc(NC(=S)NCc2ccccc2Cl)c(C)c1`, for which the activation (% of control) is 96.8%.

Consider `COC(C(=O)Nc1ccc(S(=O)(=O)Nc2ccc(C)c(C)c2)cc1)c1ccccc1` (stereo unspecified), for which the activation (% of control) was 108%.

In the case of `CC(=O)Nc1ccc(/C(C)=N/NC(=O)CN(c2ccccc2Br)S(C)(=O)=O)cc1`, the activation (% of control) is 97.6%.

As to `COc1cc(CN2CCN(Cc3ccc(C)cc3)CC2)c([N+](=O)[O-])cc1OC`, the activation (% of control) is 90.7%.

Regarding `C=CS(=O)c1sc(Cl)c(N2CCOCC2)c1[N+](=O)[O-]` (stereo unspecified), the activation (% of control) is 86.3%.

With `COc1ccc(C2CC(c3cccs3)Nc3nnnn32)cc1` (stereo unspecified), the activation (% of control) was 87.6%.

On to `O=C(CSCc1ccccc1)N1CCc2ccccc21`, for which the activation (% of control) is 138% (active).

Turning to `COc1ccccc1-c1cc(C(=O)N2CCCCC2)no1`, the activation (% of control) was 164% (active).

As for `CC1CCCCC1NC(=O)CN1CCC(O)(c2ccc3c(c2)OCO3)CC1` (stereo unspecified), the activation (% of control) was 102%.

With `O=C(Nc1cccc(Cl)c1N1CCOCC1)c1ccc2c(c1)OCCO2`, the activation (% of control) is 92.9%.

On to `COc1cc(C(=O)N2C(=O)c3cccc(N)c3C2=O)cc(OC)c1OC`, for which the activation (% of control) was 104%.

With `COc1ccc2nc(Nc3nc(-c4ccncc4)cs3)sc2c1`, the activation (% of control) was 140% (active).

For the compound `CN1C=CC=C/C1=C1\SC(=S)N(Cc2ccccc2)C1=O`, the activation (% of control) is 104%.

For the compound `CCNC(=O)NNC(=O)C1CC(c2cccs2)=NO1` (stereo unspecified), the activation (% of control) is 100%.

Regarding `Nc1ccc(C(=O)NCc2ccccc2)cc1`, the activation (% of control) was 100%.

Turning to `CN(C)c1ccc(/C=N/Nc2cc(N3CCOCC3)nc(N3CCOCC3)n2)cc1`, the activation (% of control) was 104%.
